For experiment [1] the following is noted: Ebola virus entry assay, green fluorescence channel.
For experiment [2] the following is noted: Ebola virus entry assay, blue channel fluorescence.

Unmarked numbers belong to inactive results. For some assays here: Measured potencies and affinities stand elsewhere. Activity calls are given as the source filed them. No rule for the calls is given here.
For efficacy in this document: 0% is about no effect.

Turning to `O=C(O)CSCC(=O)NC1CCSC1=O` (stereo not given), the efficacy in experiment [1] is -14.4%.
Consider `CC1c2ccccc2CN1NC(=O)c1ccc(Cl)c(S(N)(=O)=O)c1` (stereo not given), for which, in experiment [1], the efficacy is 14.8%.
In the case of `CC1(COc2ccc(CC3SC(=O)NC3=O)cc2)CCCCC1` (stereo not given), the efficacy in experiment [1] was -16.4%.
The same measure, in the same setting: the figure for `CC(=O)OCC(=O)[C@H]1CC[C@H]2[C@@H]3CCC4=CC(=O)CC[C@]4(C)[C@H]3CC[C@]12C` is -27%.
As for `CCN(CC)CCNC(=O)c1ccc(N)cc1`, the efficacy in experiment [1] was -17.1%.
Turning to `O=C(O)c1cc(O)c(O)c(O)c1`, the efficacy in experiment [1] is 15.2%.
As to `C[C@H]1C[C@H](O)c2ccsc2S1(=O)=O`, the efficacy in experiment [1] was 20.1%. For the same compound, in experiment [2], the result was inactive.
As to `C[n+]1c2cc(N)ccc2cc2ccc(N)cc21` (tested in a mixture with another compound), in experiment [1], the efficacy was 129%.
Take `COC(=O)/C=C(/C)N`: in experiment [1], the efficacy is 22.1%.
Regarding `CC(=O)OC(C)OC(=O)C(C)c1ccc(-c2ccccc2)c(F)c1` (stereo not given), the efficacy in experiment [1] is -16.8%.
As to `OCCc1ccccc1`, the efficacy in experiment [1] was 36.8%.
For the compound `COc1ccc2[nH]cc(CCNC(C)=O)c2c1`, the efficacy in experiment [1] was -12.3%.
`O=C1c2ccccc2C(=O)C1C(=O)C(c1ccccc1)c1ccccc1`: in experiment [1], the efficacy was -17.4%.
As to `CCCCCCCCCCCCCCCCCCO`, the efficacy in experiment [1] is -11.3%.
For the compound `Cc1ccccc1OCC(O)CO` (stereo not given), in experiment [1], the efficacy was 25.5%.
In the case of `Cc1c(C)c2c(c(C)c1O)CCC(C)(COc1ccc(CC3SC(=O)NC3=O)cc1)O2` (stereo not given), in experiment [1], the efficacy is 35.5%. For the same compound, the call in experiment [2] was inactive.
With `O=c1[nH]oc2c1CCNC2`, the efficacy in experiment [1] was 22.4%.
Regarding `Cc1c(C(=O)O)c(O)cc2c1C(=O)c1c(O)c([C@@H]3O[C@H](CO)[C@@H](O)[C@H](O)[C@H]3O)c(O)c(O)c1C2=O`, the efficacy in experiment [1] was -19.5%.
Regarding `CC[C@]12CCCN3CCc4c(n(c5ccccc45)[C@@](O)(C(=O)OC)C1)[C@@H]32`, the efficacy in experiment [1] was -18%.
Still for that read-out and setting: the same measure for `CCOC(=O)CC(SP(=S)(OC)OC)C(=O)OCC` (stereo not given): -13.3%; for `Nc1ncnc2c1ncn2Cc1c(F)cccc1Cl`: -22.1%; for `O=C(O)CNC(=O)c1ccccc1`: -32.2%.
As for `CCN(CC)C(=O)[C@@H]1C=C2c3cccc4[nH]cc(c34)C[C@H]2N(C)C1`, the efficacy in experiment [1] was 49.3%.
With `CCCCC(CC)COC(=O)c1ccccc1O` (stereo not given), the efficacy in experiment [1] was -34.1%.
With `CCOC(=O)c1cnc2c(cnn2CC)c1NN=C(C)C`, the efficacy in experiment [1] was -8.64%.
With `CCCCCCCCCCC[C@@H](C[C@@H]1OC(=O)[C@H]1CCCCCC)OC(=O)[C@H](CC(C)C)NC=O`, the efficacy in experiment [1] was -27.6%.
Consider `CC1(C)O[C@H]2CC(=O)OC[C@]23[C@H]2CC[C@@]4(C)[C@H](c5ccoc5)OC(=O)[C@H]5O[C@]54[C@]2(C)C(=O)C[C@@H]13`, for which the efficacy in experiment [1] is -20.6%.
In the case of `COc1ccccc1OCC(O)CO` (stereo not given), the efficacy in experiment [1] is 12%.
For `Cc1ccccc1N1CCN(CCc2nnc3n2CCCC3)CC1`, in experiment [1], the efficacy was -13.1%.
Regarding `COc1cc(OC)c(C(=O)CCCN2CCCC2)c(OC)c1`, the efficacy in experiment [1] is -22.4%.
On to `Cc1cc(CC(=O)O)c(C)n1-c1ccc(Cl)cc1`, for which the efficacy in experiment [1] is 41.9%. Further, the result in experiment [2] was inactive.
With `COc1cc(C)c(Cc2cnc(N)nc2N)cc1OC`, in experiment [1], the efficacy was -5.94%.
For `CC(=O)c1cc2ccccc2s1`, the efficacy in experiment [1] was -31.8%.
As to `O=C(N/N=C/c1ccc([N+](=O)[O-])o1)c1cc([N+](=O)[O-])cc([N+](=O)[O-])c1O`, the efficacy in experiment [1] was -16.9%.
`CCN(CC)CCNC(=O)COc1ccc(OC)cc1`: the efficacy in experiment [1] was 11.4%.
In the case of `C#C[C@]1(O)CC[C@H]2[C@@H]3CCc4cc(OC5CCCC5)ccc4[C@H]3CC[C@@]21C`, the efficacy in experiment [1] was 57.3%.
With `CCC(C)C(C)(COC(N)=O)COC(N)=O` (stereo not given), in experiment [1], the efficacy is 12.3%.
As for `C[C@]12CCC(=O)C=C1CC[C@@H]1[C@@H]2CC[C@]2(C)C(=O)CC[C@@H]12`, the efficacy in experiment [1] is 19.1%.
As to `CC(=O)[C@H]1CC[C@H]2[C@@H]3C=CC4=CC(=O)CC[C@@]4(C)[C@@H]3CC[C@]12C`, the efficacy in experiment [1] is 16%.
As for `Cc1cc(O)c2c(O)c3c(O)cccc3cc2c1`, the efficacy in experiment [1] is 34.7%. Also, the result in experiment [2] was inactive.
As for `CN1C[C@@H]2C[C@H]1CN2c1cc2c(cc1F)c(=O)c(C(=O)O)cn2C1CC1`, the efficacy in experiment [1] was 18.4%. For the same compound, the compound was classed as inactive in experiment [2].
For the compound `O=C1[C@@H]2[C@H]3CC[C@H](C3)[C@@H]2C(=O)N1CCCCN1CCN(c2ncccn2)CC1`, the efficacy in experiment [1] was -13.3%. The outcome in experiment [2] was inactive.
Take `CC[C@H](C)[C@H](N)C(=O)O`: the efficacy in experiment [1] is -38.6%. Moreover, the result in experiment [2] was inactive.

Values taken from PubChem BioAssay (NCATS).
